Active and inactive are the calls of the source. The calls were made as follows: active = hit-call score of the fitted dose curve at least 0.9, where 1 is the maximum; inactive = score below 0.9.
Columns and labels:
[1] = ATG_CRE_CIS: Attagene CIS-FACTORIAL HepG2 Assay for human cAMP Responsive Element (CRE) binding protein 3 (AID 2282926); details: HepG2 CRE cis-reporter, Attagene multiplexed mRNA; actives raise or lower the signal
Procedure, shortened: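 Multiplexed transcription-unit reporters transfected into HepG2; 24 h dosing; RT-PCR/capillary electrophoresis fluorescence read-out; bidirectional fit vs DMSO.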

[2] = ATG_CMV_CIS: Attagene CIS-FACTORIAL HepG2 Assay for human CMV (Internal Marker) (AID 2282928); details: HepG2 CMV promoter reporter, transcription factor profiling; actives raise or lower the signal;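 also: endpoint acts as a background internal control marker rather than a target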
Procedure, shortened: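 After transient transfection of HepG2 with reporter transcription units driven by cis-regulatory promoters, cells receive test chemical for 24 h. Labeled reporter amplicons, digested with HpaI, are sized and quantified by capillary electrophoresis against DMSO.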

[3] = ATG_DR4_LXR_CIS: Attagene CIS-FACTORIAL HepG2 Assay for human Liver X Receptor (LXR), DR4 submotif (AID 2282929); details: HepG2 Attagene DR4 cis-reporter, mRNA transcription; actives raise or lower the signal
Procedure, shortened: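 Measures endogenous transcription factor activity via a DR4-driven reporter transcript in human HepG2 cells. Compounds incubated 24 h; mRNA quantified by RT-PCR and capillary electrophoresis, analysed as gain or loss of signal versus DMSO.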

[4] = ATG_AP_1_CIS: Attagene CIS-FACTORIAL HepG2 Assay for human Activator Protein 1 (AP-1) (AID 2282931); details: HepG2 Attagene cis-factorial AP-1 reporter mRNA; actives raise or lower the signal
Procedure, shortened: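 Bidirectional concentration-response fitting against DMSO controls. Underlying signal: reporter mRNA from cis-promoter constructs in transiently transfected HepG2, measured after 24 h by RT-PCR and capillary electrophoresis.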

[5] = ATG_AP_2_CIS: Attagene CIS-FACTORIAL HepG2 Assay for human Activator Protein 2 (AP-2) (AID 2282932); details: HepG2 AP-2 cis-reporter, Attagene transcription factor profiling; actives raise or lower the signal
Procedure, shortened: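 HepG2 cells transiently transfected with cis-element reporter units and exposed for 24 h. Reporter mRNA measured by RT-PCR, FAM labelling, HpaI digestion and capillary electrophoresis. Changes in either direction fitted relative to DMSO.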

[6] = ATG_BRE_CIS: Attagene CIS-FACTORIAL HepG2 Assay for human Bone Morphogenetic Protein (BMP) Response Element (BRE) (AID 2282933); details: HepG2 BMP response element reporter, Attagene transcription factor profiling; actives raise or lower the signal
Procedure, shortened: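 Fluorescence-labelled reporter cDNA fragments, separated by capillary electrophoresis, gave the signal for this component of a 52-readout multiplex. HepG2 cells were transfected, exposed to chemicals for 24 h, and compared with DMSO using bidirectional fitting.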

[7] = ATG_E_Box_CIS: Attagene CIS-FACTORIAL HepG2 Assay for human Enhancer Box (E-box) (AID 2282936); details: HepG2 E-box cis-reporter transcription, actives raise or lower the signal
Procedure, shortened: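 HepG2 cells transiently transfected with multiplexed cis-element reporter units, dosed 24 h; reporter mRNA quantified by RT-PCR, 6-FAM labelling, HpaI digestion and capillary electrophoresis. E-box (USF1) signal fitted bidirectionally vs DMSO.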

[8] = ATG_M_61_CIS: Attagene CIS-FACTORIAL HepG2 Assay for M61 Transcription Factor (Internal Marker) (AID 2282937); details: HepG2 Attagene CIS-FACTORIAL M61 internal marker reporter; actives raise or lower the signal
Procedure, shortened: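 Fluorescence from labelled cDNA fragments, separated by capillary electrophoresis, quantifies reporter induction. HepG2 cells bearing transiently transfected cis-promoter MRTUs were incubated with test chemical for 24 h; DMSO defined baseline for gain/loss fitting.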

[9] = ATG_EGR_CIS: Attagene CIS-FACTORIAL HepG2 Assay for human Early Growth Response 1 (EGR1) (AID 2282938); details: HepG2 Attagene CIS-FACTORIAL EGR reporter mRNA; actives raise or lower the signal
Procedure, shortened: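 Cell-based multiplex transcription assay: HepG2 carrying transfected cis-element reporter units, 24 h chemical treatment. Fluorescence from capillary electrophoresis of RT-PCR products gives mRNA levels; fitting is bidirectional relative to DMSO.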

[10] = ATG_M_19_CIS: Attagene CIS-FACTORIAL HepG2 Assay for M19 Transcription Factor (Internal Marker) (AID 2282939); details: HepG2 Attagene CIS-FACTORIAL M19 internal marker reporter; actives raise or lower the signal
Procedure, shortened: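 HepG2, MRTU transient transfection, 24 h dosing. Total RNA → RT-PCR → 6-FAM primer extension → HpaI digest → CE fluorescence. Bidirectional curve fit, DMSO negative control.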

[11] = ATG_Ets_CIS: Attagene CIS-FACTORIAL HepG2 Assay for human Erythroblast Transformation Specific (ETS) (AID 2282941); details: HepG2 ETS cis-reporter transcription, actives raise or lower the signal
Procedure, shortened: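 Human HepG2 hepatoma cells were transiently transfected with promoter-driven reporter constructs and treated for 24 hours. Reporter transcripts were quantified by RT-PCR with fluorescent primer extension; bidirectional curve fitting used DMSO as reference.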

[12] = ATG_FoxO_CIS: Attagene CIS-FACTORIAL HepG2 Assay for human Forkhead box O (FoxO) (AID 2282943); details: HepG2 Attagene cis-reporter, FoxO element, mRNA; actives raise or lower the signal
Procedure, shortened: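 HepG2 cells transiently transfected with cis-element-driven reporter units report endogenous FoxO activity. After 24 h chemical exposure, reporter mRNA quantified by RT-PCR, fluorescent labeling, HpaI digestion and capillary electrophoresis; bidirectional fit versus DMSO.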

[13] = ATG_ISRE_CIS: Attagene CIS-FACTORIAL HepG2 Assay for human Interferon Regulatory Factor 1 (IRF1) binding to an Interferon-Stimulated Response Element (ISRE) (AID 2282948); details: HepG2 ISRE cis-reporter (Attagene), mRNA transcription readout; actives raise or lower the signal
Procedure, shortened: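 Cell-based cis-reporter assay; HepG2; 24 h exposure; reporter mRNA by RT-PCR plus capillary electrophoresis fluorescence; activity in either direction scored relative to DMSO.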

[14] = ATG_M_06_CIS: Attagene CIS-FACTORIAL HepG2 Assay for M06 Transcription Factor (Internal Marker) (AID 2282950); details: HepG2 Attagene CIS-FACTORIAL M06 internal marker reporter; actives raise or lower the signal
Procedure, shortened: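 Measured 24 h post-dosing in transiently transfected HepG2 cells, this internal-marker endpoint reports reporter mRNA via RT-PCR with fluorescent primer extension and capillary electrophoresis. DMSO served as negative control and baseline for bidirectional fitting.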

[15] = molecular target: Paired box protein Pax-6 (Homo sapiens) (UniProt P26367); experiment: ATG_Pax6_CIS: Attagene CIS-FACTORIAL HepG2 Assay for human Paired Box 6 (PAX6) (AID 2282956); details: HepG2 CIS-FACTORIAL PAX6 reporter transcription, RNA readout; actives raise or lower the signal
Paired box protein Pax-6 (Homo sapiens), sequence (P26367 whole entry, looked up): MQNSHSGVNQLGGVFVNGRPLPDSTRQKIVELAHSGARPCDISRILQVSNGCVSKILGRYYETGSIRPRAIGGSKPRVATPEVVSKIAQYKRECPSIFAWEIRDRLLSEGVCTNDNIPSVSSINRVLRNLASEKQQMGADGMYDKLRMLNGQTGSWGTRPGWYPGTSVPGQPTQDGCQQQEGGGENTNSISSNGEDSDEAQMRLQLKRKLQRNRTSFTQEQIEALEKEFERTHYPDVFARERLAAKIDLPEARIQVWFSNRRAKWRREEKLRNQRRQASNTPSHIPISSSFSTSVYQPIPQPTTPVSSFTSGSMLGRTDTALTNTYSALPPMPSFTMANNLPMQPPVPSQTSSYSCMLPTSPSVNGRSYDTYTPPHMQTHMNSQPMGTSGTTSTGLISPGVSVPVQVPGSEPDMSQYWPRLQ
Procedure, shortened: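 Multiplexed cis-reporter HepG2 system; 24 h treatment; reporter mRNA read by RT-PCR/CE fluorescence; bidirectional fit vs DMSO.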

[16] = ATG_SREBP_CIS: Attagene CIS-FACTORIAL HepG2 Assay for human Sterol Regulatory Element Binding (SREBP) (AID 2282962); details: HepG2 Attagene cis-factorial SREBP reporter, mRNA; actives raise or lower the signal
Procedure, shortened: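 mRNA induction of transfected cis-promoter reporters in HepG2 cells, 24 h post-dose. Detection: RT-PCR with 6-FAM-labelled products, HpaI digest, capillary electrophoresis. DMSO served as negative control and baseline.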

[17] = ATG_TA_CIS: Attagene CIS-FACTORIAL HepG2 Assay for human TA Basal Promoter (AID 2282964); details: HepG2 Attagene CIS-factorial TA basal promoter reporter; actives raise or lower the signal
Procedure, shortened: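 Cis-factorial format in HepG2: reporters report endogenous factors, not chimeric Gal4 fusions. After 24 h treatment, reporter transcripts were measured by RT-PCR-capillary electrophoresis fluorescence, analysed bidirectionally versus DMSO.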

[18] = ATG_TCF_b_cat_CIS: Attagene CIS-FACTORIAL HepG2 Assay for human T-Cell-Factor with beta-catenin (TCF/b-cat) (AID 2282965); details: HepG2 TCF/beta-catenin cis-reporter transcription, actives raise or lower the signal
Procedure, shortened: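 HepG2 cells transiently transfected with cis-promoter-driven multiplexed reporter units; reporter mRNA measured 24 h after dosing by RT-PCR, FAM labelling, HpaI digestion and capillary electrophoresis. Bidirectional fitting relative to DMSO baseline.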

[19] = ATG_TGFb_CIS: Attagene CIS-FACTORIAL HepG2 Assay for human Transforming Growth Factor (TGF) (AID 2282967); details: HepG2 Attagene CIS TGFb reporter, mRNA transcription; actives raise or lower the signal
Procedure, shortened: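 Multiplexed cis-reporter HepG2 system, 24 h treatment; mRNA induction read by fluorescence after RT-PCR and CE; DMSO negative control, bidirectional curve fitting.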

[20] = ATG_Oct_MLP_CIS: Attagene CIS-FACTORIAL HepG2 Assay for human Octamer-Binding Transcription Factor (Oct) (AID 2282993); details: HepG2 Attagene cis-factorial Oct reporter, mRNA; actives raise or lower the signal
Procedure, shortened: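 After 24 h compound exposure, transfected HepG2 cells were lysed for total RNA; reporter-specific cDNA was PCR-amplified, fluorescently labelled and sized by capillary electrophoresis. Bidirectional curve fitting used DMSO as baseline.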

Measured: AC50

C1=CCC=C1
inactive: [1] | [2] | [3] | [4] | [5] | [6] | [7] | [8] | [9] | [10] | [11] | [12] | [13] | [14] | [15] | [16] | [17] | [18] | [19] | [20]

Oc1ccc(Cl)cc1C1CCCC1
active: [1] 33.4 µM | [3] 43.2 µM | [6] 56.6 µM | [9] 54.7 µM | [11] 52 µM | [12] 61.3 µM | [13] 57.3 µM | [15] 62.4 µM | [16] 25.6 µM | [18] 61.4 µM | [20] 47.9 µM
inactive: [2] | [4] | [5] | [7] | [8] | [10] | [14] | [17] | [19]

C=CN1CCCCCC1=O
inactive: [1] | [2] | [3] | [4] | [5] | [6] | [7] | [8] | [9] | [10] | [11] | [12] | [13] | [14] | [15] | [16] | [17] | [18] | [19] | [20]

CCCCCCC1CCCC(=O)O1 (stereo not given)
active: [7] 75.2 µM
inactive: [1] | [2] | [3] | [4] | [5] | [6] | [8] | [9] | [10] | [11] | [12] | [13] | [14] | [15] | [16] | [17] | [18] | [19] | [20]

CCCCCCCC#N
inactive: [1] | [2] | [3] | [4] | [5] | [6] | [7] | [8] | [9] | [10] | [11] | [12] | [13] | [14] | [15] | [16] | [17] | [18] | [19] | [20]

CN(C)c1ccc(C(c2ccccc2)c2ccc(N(C)C)cc2)cc1
active: [4] 100 µM | [6] 100 µM
inactive: [1] | [2] | [3] | [5] | [7] | [8] | [9] | [10] | [11] | [12] | [13] | [14] | [15] | [16] | [17] | [18] | [19] | [20]

— PubChem BioAssay (EPA / NIEHS)
